# Data published in paper PMC11006913.
# Numbering of substitutions follows the chain as printed.
# Columns and labels:
# Assay in all cases: PBM; 200 nM protein, PBS
# Conditions in all cases: dsDNA, one strand shown
# SIX6 [1] = target: T1, SIX6 (Homo sapiens, UniProt O95475 114-200, L167I)
# T1 sequence: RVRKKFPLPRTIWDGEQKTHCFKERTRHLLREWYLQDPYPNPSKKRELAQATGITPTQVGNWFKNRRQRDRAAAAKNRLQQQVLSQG
# SIX6 [2] = target: T2, SIX6 (Homo sapiens, UniProt O95475 114-200, L143V)
# T2 sequence: T1 sequence with L30V, I54L
# SIX6 [3] = target: T3, SIX6 (Homo sapiens, UniProt O95475 114-200, H141N)
# T3 sequence: T1 sequence with H28N, I54L
# SIX6 [4] = target: T4, SIX6 (Homo sapiens, UniProt O95475 114-200, T165P)
# T4 sequence: T1 sequence with T52P, I54L
# SIX6 [5] = target: T5, SIX6 (Homo sapiens, UniProt O95475 114-200, L167M)
# T5 sequence: T1 sequence with I54M
# SIX6 [6] = target: T6, SIX6 (Homo sapiens, UniProt O95475 114-200, L143M)
# T6 sequence: T1 sequence with L30M, I54L
# SIX6 [7] = target: T7, SIX6 (Homo sapiens, UniProt O95475 114-200, L143I)
# T7 sequence: T1 sequence with L30I, I54L
# SIX6 [8] = target: T8, SIX6 (Homo sapiens, UniProt O95475 114-200, T165G)
# T8 sequence: T1 sequence with T52G, I54L
# SIX6 [9] = target: T9, SIX6 (Homo sapiens, UniProt O95475 114-200, T139Q)
# T9 sequence: T1 sequence with T26Q, I54L
# SIX6 [10] = target: T10, SIX6 (Homo sapiens, UniProt O95475 114-200, T165A)
# T10 sequence: T1 sequence with T52A, I54L
# SIX6 [11] = target: T11, SIX6 (Homo sapiens, UniProt O95475 114-200, L167V)
# T11 sequence: T1 sequence with I54V
# SIX6 [12] = target: T12, SIX6 (Homo sapiens, UniProt O95475 114-200)
# T12 sequence: T1 sequence with I54L
# SIX6 [13] = target: T13, SIX6 (Homo sapiens, UniProt O95475 114-200, T165I)
# T13 sequence: T1 sequence with T52I, I54L
Sequence,binding signal (SIX6 [1]),binding signal (SIX6 [2]),binding signal (SIX6 [3]),binding signal (SIX6 [4]),binding signal (SIX6 [5]),binding signal (SIX6 [6]),binding signal (SIX6 [7]),binding signal (SIX6 [8]),binding signal (SIX6 [9]),binding signal (SIX6 [10]),binding signal (SIX6 [11]),binding signal (SIX6 [12]),binding signal (SIX6 [13])
ATGACACC,"10.7 upbm affinity estimate (log intensity, higher = more binding, comparable within an allelic series)","10.2 upbm affinity estimate (log intensity, higher = more binding, comparable within an allelic series)","11.1 upbm affinity estimate (log intensity, higher = more binding, comparable within an allelic series)","9.61 upbm affinity estimate (log intensity, higher = more binding, comparable within an allelic series)","10.1 upbm affinity estimate (log intensity, higher = more binding, comparable within an allelic series)","10.7 upbm affinity estimate (log intensity, higher = more binding, comparable within an allelic series)","10.4 upbm affinity estimate (log intensity, higher = more binding, comparable within an allelic series)","11.4 upbm affinity estimate (log intensity, higher = more binding, comparable within an allelic series)","11.3 upbm affinity estimate (log intensity, higher = more binding, comparable within an allelic series)","11.4 upbm affinity estimate (log intensity, higher = more binding, comparable within an allelic series)","10.5 upbm affinity estimate (log intensity, higher = more binding, comparable within an allelic series)","10.9 upbm affinity estimate (log intensity, higher = more binding, comparable within an allelic series)","10.9 upbm affinity estimate (log intensity, higher = more binding, comparable within an allelic series)"
GGGTATCA,"11.7 upbm affinity estimate (log intensity, higher = more binding, comparable within an allelic series)","10.5 upbm affinity estimate (log intensity, higher = more binding, comparable within an allelic series)","11.7 upbm affinity estimate (log intensity, higher = more binding, comparable within an allelic series)","9.44 upbm affinity estimate (log intensity, higher = more binding, comparable within an allelic series)","11 upbm affinity estimate (log intensity, higher = more binding, comparable within an allelic series)","11.4 upbm affinity estimate (log intensity, higher = more binding, comparable within an allelic series)","10.6 upbm affinity estimate (log intensity, higher = more binding, comparable within an allelic series)","11.8 upbm affinity estimate (log intensity, higher = more binding, comparable within an allelic series)","11.6 upbm affinity estimate (log intensity, higher = more binding, comparable within an allelic series)","11.6 upbm affinity estimate (log intensity, higher = more binding, comparable within an allelic series)","11.6 upbm affinity estimate (log intensity, higher = more binding, comparable within an allelic series)","11.4 upbm affinity estimate (log intensity, higher = more binding, comparable within an allelic series)","11.5 upbm affinity estimate (log intensity, higher = more binding, comparable within an allelic series)"
CCCTCTGC,"8.98 upbm affinity estimate (log intensity, higher = more binding, comparable within an allelic series)","8.83 upbm affinity estimate (log intensity, higher = more binding, comparable within an allelic series)","9.02 upbm affinity estimate (log intensity, higher = more binding, comparable within an allelic series)","8.85 upbm affinity estimate (log intensity, higher = more binding, comparable within an allelic series)","8.95 upbm affinity estimate (log intensity, higher = more binding, comparable within an allelic series)","9.06 upbm affinity estimate (log intensity, higher = more binding, comparable within an allelic series)","8.9 upbm affinity estimate (log intensity, higher = more binding, comparable within an allelic series)","9.1 upbm affinity estimate (log intensity, higher = more binding, comparable within an allelic series)","9.06 upbm affinity estimate (log intensity, higher = more binding, comparable within an allelic series)","9.06 upbm affinity estimate (log intensity, higher = more binding, comparable within an allelic series)","8.95 upbm affinity estimate (log intensity, higher = more binding, comparable within an allelic series)","9.05 upbm affinity estimate (log intensity, higher = more binding, comparable within an allelic series)","8.97 upbm affinity estimate (log intensity, higher = more binding, comparable within an allelic series)"
CGCGGCCA,"8.81 upbm affinity estimate (log intensity, higher = more binding, comparable within an allelic series)","8.96 upbm affinity estimate (log intensity, higher = more binding, comparable within an allelic series)","8.88 upbm affinity estimate (log intensity, higher = more binding, comparable within an allelic series)","8.99 upbm affinity estimate (log intensity, higher = more binding, comparable within an allelic series)","8.82 upbm affinity estimate (log intensity, higher = more binding, comparable within an allelic series)","8.81 upbm affinity estimate (log intensity, higher = more binding, comparable within an allelic series)","8.93 upbm affinity estimate (log intensity, higher = more binding, comparable within an allelic series)","8.87 upbm affinity estimate (log intensity, higher = more binding, comparable within an allelic series)","8.91 upbm affinity estimate (log intensity, higher = more binding, comparable within an allelic series)","8.86 upbm affinity estimate (log intensity, higher = more binding, comparable within an allelic series)","8.96 upbm affinity estimate (log intensity, higher = more binding, comparable within an allelic series)","8.84 upbm affinity estimate (log intensity, higher = more binding, comparable within an allelic series)","8.87 upbm affinity estimate (log intensity, higher = more binding, comparable within an allelic series)"
ATTGATAC,"11.4 upbm affinity estimate (log intensity, higher = more binding, comparable within an allelic series)","10.5 upbm affinity estimate (log intensity, higher = more binding, comparable within an allelic series)","11.5 upbm affinity estimate (log intensity, higher = more binding, comparable within an allelic series)","9.95 upbm affinity estimate (log intensity, higher = more binding, comparable within an allelic series)","10.8 upbm affinity estimate (log intensity, higher = more binding, comparable within an allelic series)","11.2 upbm affinity estimate (log intensity, higher = more binding, comparable within an allelic series)","10.5 upbm affinity estimate (log intensity, higher = more binding, comparable within an allelic series)","11.4 upbm affinity estimate (log intensity, higher = more binding, comparable within an allelic series)","11.2 upbm affinity estimate (log intensity, higher = more binding, comparable within an allelic series)","11.4 upbm affinity estimate (log intensity, higher = more binding, comparable within an allelic series)","11.2 upbm affinity estimate (log intensity, higher = more binding, comparable within an allelic series)","11.2 upbm affinity estimate (log intensity, higher = more binding, comparable within an allelic series)","11.2 upbm affinity estimate (log intensity, higher = more binding, comparable within an allelic series)"
GCCAGTCC,"9.04 upbm affinity estimate (log intensity, higher = more binding, comparable within an allelic series)","8.92 upbm affinity estimate (log intensity, higher = more binding, comparable within an allelic series)","8.9 upbm affinity estimate (log intensity, higher = more binding, comparable within an allelic series)","9.04 upbm affinity estimate (log intensity, higher = more binding, comparable within an allelic series)","8.92 upbm affinity estimate (log intensity, higher = more binding, comparable within an allelic series)","8.89 upbm affinity estimate (log intensity, higher = more binding, comparable within an allelic series)","9.03 upbm affinity estimate (log intensity, higher = more binding, comparable within an allelic series)","9 upbm affinity estimate (log intensity, higher = more binding, comparable within an allelic series)","9.12 upbm affinity estimate (log intensity, higher = more binding, comparable within an allelic series)","8.81 upbm affinity estimate (log intensity, higher = more binding, comparable within an allelic series)","8.95 upbm affinity estimate (log intensity, higher = more binding, comparable within an allelic series)","8.9 upbm affinity estimate (log intensity, higher = more binding, comparable within an allelic series)","8.85 upbm affinity estimate (log intensity, higher = more binding, comparable within an allelic series)"
